Source: PubChem BioAssay (Tox21)
Inconclusive results are not listed. Calls of active or inactive are those of the source. Unless noted, the call rests on the fitted dose curve; in most records, active means well fitted curve in the direction sought with a large enough effect in the repeat runs; inconclusive means weak or mixed curves; inactive means no such curve, though single readings can be large; an effect the other way counts as inactive or inconclusive.

Legend:
[1] = qHTS assay to identify small molecule antagonists of the androgen receptor (AR) signaling pathway using the MDA cell line in the presence of 0.5 nM R1881 - cell viability counter screen (AID 1259242); further: nearly all actives have a fitted effect of over 45% in size; further: potency means the concentration at half of the fitted maximal effect
Procedure, shortened: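 R1881 at 0.5 nM final stimulated MDA-kb2 cells during 16 hr compound treatment at 37C. Cytotoxicity read: CellTiter-Fluor fluorescence after 30 min.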

[2] = target: Androgen receptor (Homo sapiens) (UniProt P10275); assay: qHTS assay to identify small molecule antagonists of the androgen receptor (AR) signaling pathway using the MDA cell line in the presence of 0.5 nM R1881 (AID 1259243); further: nearly all actives have a fitted effect of over 50% in size; further: potency means the concentration at half of the fitted maximal effect
Chain of Androgen receptor (Homo sapiens) (P10275 whole entry, looked up): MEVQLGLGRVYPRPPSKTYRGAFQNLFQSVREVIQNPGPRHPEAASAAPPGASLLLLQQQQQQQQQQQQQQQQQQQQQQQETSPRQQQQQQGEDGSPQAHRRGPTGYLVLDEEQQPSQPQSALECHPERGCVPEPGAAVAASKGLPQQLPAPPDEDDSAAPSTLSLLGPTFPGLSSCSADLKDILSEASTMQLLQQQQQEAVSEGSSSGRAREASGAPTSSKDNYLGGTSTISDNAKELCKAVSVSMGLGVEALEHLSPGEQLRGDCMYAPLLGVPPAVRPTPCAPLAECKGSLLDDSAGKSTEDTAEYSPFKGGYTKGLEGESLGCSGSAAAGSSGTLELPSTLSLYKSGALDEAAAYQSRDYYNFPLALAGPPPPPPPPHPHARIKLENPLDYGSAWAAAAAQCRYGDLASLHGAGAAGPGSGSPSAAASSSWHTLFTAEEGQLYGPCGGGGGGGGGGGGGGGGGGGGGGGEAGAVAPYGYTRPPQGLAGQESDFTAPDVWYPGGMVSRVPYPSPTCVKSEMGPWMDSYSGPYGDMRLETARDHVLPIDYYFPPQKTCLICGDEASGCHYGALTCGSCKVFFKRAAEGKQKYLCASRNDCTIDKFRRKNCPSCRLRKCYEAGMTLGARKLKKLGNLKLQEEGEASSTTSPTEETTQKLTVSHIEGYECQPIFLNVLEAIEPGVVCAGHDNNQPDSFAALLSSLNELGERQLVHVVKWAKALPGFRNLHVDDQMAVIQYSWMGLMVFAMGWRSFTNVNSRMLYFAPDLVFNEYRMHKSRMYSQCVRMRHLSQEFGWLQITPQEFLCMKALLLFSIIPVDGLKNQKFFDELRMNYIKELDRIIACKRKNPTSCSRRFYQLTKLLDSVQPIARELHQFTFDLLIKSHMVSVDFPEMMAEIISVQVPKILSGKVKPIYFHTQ
Procedure, shortened: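 We exposed MDA-kb2 cells to compounds under 0.5 nM R1881 stimulation for 16 hr at 37C and quantified MMTV-driven luciferase by luminescence.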

[3] = target: Estrogen receptor (Homo sapiens) (UniProt P03372); assay: qHTS assay to identify small molecule antagonists of the estrogen receptor alpha (ER-alpha) signaling pathway using the BG1 cell line in the presence of 0.1 nM 17-beta-estradiol (AID 1259244); further: nearly all actives have a fitted effect of over 50% in size; further: potency means the concentration at half of the fitted maximal effect
Chain of Estrogen receptor (Homo sapiens) (P03372 whole entry, looked up): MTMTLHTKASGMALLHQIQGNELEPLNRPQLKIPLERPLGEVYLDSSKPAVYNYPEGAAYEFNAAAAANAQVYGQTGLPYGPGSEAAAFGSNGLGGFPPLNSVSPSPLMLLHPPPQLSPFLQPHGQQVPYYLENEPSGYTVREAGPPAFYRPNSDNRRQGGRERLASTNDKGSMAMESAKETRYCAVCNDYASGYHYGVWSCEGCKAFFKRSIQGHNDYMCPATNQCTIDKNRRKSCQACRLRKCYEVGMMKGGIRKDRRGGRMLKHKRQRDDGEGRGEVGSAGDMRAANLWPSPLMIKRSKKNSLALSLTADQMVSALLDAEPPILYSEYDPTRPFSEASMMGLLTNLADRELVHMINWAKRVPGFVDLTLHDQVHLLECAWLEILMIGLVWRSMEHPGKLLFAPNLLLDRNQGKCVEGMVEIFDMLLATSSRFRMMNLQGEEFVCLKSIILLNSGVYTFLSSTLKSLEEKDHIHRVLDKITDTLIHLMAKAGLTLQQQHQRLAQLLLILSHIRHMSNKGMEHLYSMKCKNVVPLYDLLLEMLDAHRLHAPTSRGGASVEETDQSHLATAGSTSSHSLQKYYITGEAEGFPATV
Procedure, shortened: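 VM7Luc4E2; 4xERE-luciferase; 0.1 nM E2 final; 22 h co-incubation, 37C; ONE-Glo luminescence after 30 min at room temperature.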

[4] = qHTS assay to identify small molecule phospholipidosis (PLD) inducers (AID 1259344; active means well fitted curve in the direction sought with a large enough effect; an effect the other way counts as inactive or inconclusive; further: on the % scale 0 is the no-effect control and ±100 the full control effect)
Procedure, shortened: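 HepG2 cells grown on collagen I take up LipidTOX Red while exposed to compound for 24 h; after fixation they are imaged at 20x and pit metrics are extracted.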

[5] = qHTS assay to identify small molecule HDAC inhibitors (AID 1259364);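 further: wild-type HCT-116 cells with endogenous class I/II HDAC activity; top concentration of the series differs between compounds; on the % scale 0 is the no-effect control and ±100 the full control effect; nearly all actives have a fitted effect of over 45% in size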
Procedure, shortened: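 Relative class I and II HDAC activity is taken from the luminogenic signal in HCT-116 cells, with compound exposure 2 hr and reagent development 30 min at room temperature.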

[6] = qHTS assay to identify small molecule agonists of the sonic hedgehog signaling (Shh) pathway - cell viability counter screen (AID 1259366); further: nearly all actives have a fitted effect of over 50% in size; further: potency means the concentration at half of the fitted maximal effect
Procedure, shortened: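 NIH/3T3-derived 3T3 Gli1-Luc cells (stable Gli1-responsive firefly luciferase reporter) were seeded, rested 4 hr at 37 C/5% CO2, then exposed to compounds in DMSO for 24 hr; viability was read by CellTiter-Fluor fluorescence in the same wells.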

[7] = qHTS assay to identify small molecule agonists of the sonic hedgehog signaling (Shh) pathway (AID 1259368; calls by dose curve; further: nearly all actives have a fitted effect of over 15% in size; further: potency means the concentration at half of the fitted maximal effect; on activity change: series mostly up to about 92 µM; on the % scale 0 is the no-effect control and ±100 the full control effect)
Procedure, shortened: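 Mouse fibroblast (NIH/3T3) reporter cells with stably integrated Gli1-Luc were treated 24 hr with compound; firefly luciferase luminescence served as the read-out.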

[8] = qHTS assay to identify small molecule antagonists of the sonic hedgehog signaling (Shh) pathway (AID 1259369; calls by dose curve; further: nearly all actives have a fitted effect of over 45% in size; further: potency means the concentration at half of the fitted maximal effect)
Procedure, shortened: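 Conditioned medium drives Shh signalling in 3T3Gli1-Luc cells; compounds in DMSO co-applied, 24hr at 37 C, then luciferase luminescence.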

[9] = qHTS assay to identify small molecule agonists of the androgen receptor (AR) signaling pathway in the presence of an antagonist - cell viability counter screen (AID 1259379); further: nearly all actives have a fitted effect of over 25% in size; further: potency means the concentration at half of the fitted maximal effect
Procedure, shortened: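 A CellTiter-Fluor read-out measured viability of MDA-kb2 reporter cells (MMTV promoter with AR and GR response elements). Treatment: nilutamide 3.0uM final with compounds at 15 concentrations, 16 hr, 37C, 0% CO2.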

[10] = qHTS assay to identify small molecule agonists of the estrogen receptor beta (ER-beta) signaling pathway - cell viability counter screen (AID 1259380); further: nearly all actives have a fitted effect of over 30% in size; further: potency means the concentration at half of the fitted maximal effect
Procedure, shortened: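 Cells used were ER-beta-UAS-bla HEK293T in medium with 2% charcoal-stripped FBS. They were treated for 16 hr at 37C. Viability came from CellTiter-Glo luminescence.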

[11] = target: Androgen receptor (Homo sapiens) (UniProt P10275); assay: qHTS assay to identify small molecule agonists of the androgen receptor (AR) signaling pathway in the presence of an antagonist (AID 1259381; calls by dose curve; further: nearly all actives have a fitted effect of over 15% in size; further: potency means the concentration at half of the fitted maximal effect)
Procedure, shortened: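 Using human MDA-kb2 cells with an MMTV promoter–luciferase construct (AR and GR response elements), agonist activity is scored under 3.0uM nilutamide (final) co-treatment; 16hr incubation, 37C, luminescence readout via ONE-Glo.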

[12] = qHTS assay to identify small molecule antagonists of the estrogen receptor beta (ER-beta) signaling pathway - cell viability counter screen (AID 1259382); further: nearly all actives have a fitted effect of over 55% in size; further: potency means the concentration at half of the fitted maximal effect
Procedure, shortened: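 Agonist-stimulated (1nM E2) ER-beta-UAS-bla HEK293T cells are incubated with library compounds for 16 hr at 37C. Cell viability is then assessed in the reporter-assay wells by adding CellTiter-Glo and reading luminescence after 30 min.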

[13] = target: Estrogen receptor (Homo sapiens) (UniProt P03372); assay: qHTS assay to identify small molecule agonists of the estrogen receptor alpha (ER-alpha) signaling pathway in the presence of an antagonist (AID 1259383; calls by dose curve; further: top concentration of the series differs between compounds; on the % scale 0 is the no-effect control and ±100 the full control effect; nearly all actives have a fitted effect of over 15% in size)
Procedure, shortened: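 Using VM7Luc4E2 cells seeded 24hr before treatment, antagonist ICI-182,780 (10.0nM final) was added, followed by compounds at 15 concentrations. Plates incubated 22hr; ONE-Glo luminescence quantified reporter activity.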

[14] = qHTS assay to identify small molecule agonists or antagonists of the thyroid stimulating hormone receptor (TSHR) signaling pathway - wild type cell line counter screen (AID 1259384; calls by dose curve; further: on the % scale 0 is the no-effect control and ±100 the full control effect)
Procedure, shortened: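 Wild-type HEK293 cells were plated 18 h at 37 C/5% CO2, pin-dosed with compound plus Ro20-1724 medium, held 30 min at room temperature, then given cAMP-d2 and anti-cAMP-cryptate; fluorescence was read after 1 h. Fifteen concentrations, triplicate.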

[15] = qHTS assay to identify small molecule HDAC inhibitors - cell viability counter screen (AID 1259365); further: nearly all actives have a fitted effect of over 50% in size; further: potency means the concentration at half of the fitted maximal effect
Procedure, shortened: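 Wild-type HCT-116 cells were seeded at 1,500 per well, incubated overnight at 37 C, then exposed to compounds in DMSO for 2hr. Viability was read by CellTiter-Glo luminescence after 30min at room temperature.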

[16] = target: Estrogen receptor beta (Homo sapiens) (UniProt Q92731); assay: qHTS assay to identify small molecule agonists of the estrogen receptor beta (ER-beta) signaling pathway (AID 1259377; active means well fitted activation curve with a large enough effect in the signal ratio in the repeat runs, not every such curve was filed as active; the % refers to the signal ratio; further: on the % scale 0 is the no-effect control and ±100 the full control effect)
Chain of Estrogen receptor beta (Homo sapiens) (Q92731 whole entry, looked up): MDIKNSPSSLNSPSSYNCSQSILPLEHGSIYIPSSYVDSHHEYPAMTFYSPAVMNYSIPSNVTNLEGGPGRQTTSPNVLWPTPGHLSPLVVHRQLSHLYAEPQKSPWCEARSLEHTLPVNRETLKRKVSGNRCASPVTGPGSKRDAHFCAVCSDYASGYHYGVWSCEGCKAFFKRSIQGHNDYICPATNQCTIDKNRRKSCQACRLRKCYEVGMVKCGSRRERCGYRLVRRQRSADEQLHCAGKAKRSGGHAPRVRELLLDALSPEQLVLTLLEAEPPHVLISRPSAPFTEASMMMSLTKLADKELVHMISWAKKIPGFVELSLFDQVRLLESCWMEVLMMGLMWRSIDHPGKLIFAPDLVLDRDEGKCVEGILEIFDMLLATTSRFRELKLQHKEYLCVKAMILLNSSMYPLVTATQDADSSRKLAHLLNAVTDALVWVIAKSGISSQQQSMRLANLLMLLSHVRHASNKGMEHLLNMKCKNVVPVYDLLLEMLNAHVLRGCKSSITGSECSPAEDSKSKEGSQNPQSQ
Procedure, shortened: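 ER-beta-UAS-bla HEK293T (GripTite) cells carrying a UAS-driven beta-lactamase reporter, in medium with 2% charcoal-stripped FBS, were exposed to compounds for 16 hr at 37C; LiveBLAzer B/G FRET substrate was then added and fluorescence read after 2 hours at room temperature.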

[17] = target: Estrogen receptor beta (Homo sapiens) (UniProt Q92731); assay: qHTS assay to identify small molecule antagonists of the estrogen receptor beta (ER-beta) signaling pathway (AID 1259378; active means well fitted inhibition curve with a large enough effect in the signal ratio in the repeat runs, not every such curve was filed as active; the % refers to the signal ratio; further: potency means the concentration at half of the fitted maximal effect)
Procedure, shortened: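 ER-beta-UAS-bla HEK293T (GripTite) cells in 2% charcoal-stripped FBS medium were preincubated 6 hr at 37C, dosed with compound, then stimulated with 1 nM E2 (final) for 16 hr; beta-lactamase reporter read by B/G FRET fluorescence after 2 hr substrate loading.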

[18] = qHTS assay to identify small molecule antagonists of the sonic hedgehog signaling (Shh) pathway - cell viability counter screen (AID 1259367); further: nearly all actives have a fitted effect of over 55% in size; further: potency means the concentration at half of the fitted maximal effect
Procedure, shortened: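 After a 4 hr settling period, 3T3 Gli1-Luc cells were treated with DMSO-dissolved chemicals and conditioned medium, kept 24 hr at 37C in 5% CO2, and assayed for viability by CellTiter-Fluor fluorescence following 1 hr reagent incubation.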

[19] = target: Thyrotropin receptor (Homo sapiens) (UniProt P16473); assay: qHTS assay to identify small molecule antagonists of the thyroid stimulating hormone receptor (TSHR) signaling pathway (AID 1259385; calls by dose curve; further: nearly all actives have a fitted effect of over 20% in size; further: potency means the concentration at half of the fitted maximal effect)
Chain of Thyrotropin receptor (Homo sapiens) (P16473 whole entry, looked up): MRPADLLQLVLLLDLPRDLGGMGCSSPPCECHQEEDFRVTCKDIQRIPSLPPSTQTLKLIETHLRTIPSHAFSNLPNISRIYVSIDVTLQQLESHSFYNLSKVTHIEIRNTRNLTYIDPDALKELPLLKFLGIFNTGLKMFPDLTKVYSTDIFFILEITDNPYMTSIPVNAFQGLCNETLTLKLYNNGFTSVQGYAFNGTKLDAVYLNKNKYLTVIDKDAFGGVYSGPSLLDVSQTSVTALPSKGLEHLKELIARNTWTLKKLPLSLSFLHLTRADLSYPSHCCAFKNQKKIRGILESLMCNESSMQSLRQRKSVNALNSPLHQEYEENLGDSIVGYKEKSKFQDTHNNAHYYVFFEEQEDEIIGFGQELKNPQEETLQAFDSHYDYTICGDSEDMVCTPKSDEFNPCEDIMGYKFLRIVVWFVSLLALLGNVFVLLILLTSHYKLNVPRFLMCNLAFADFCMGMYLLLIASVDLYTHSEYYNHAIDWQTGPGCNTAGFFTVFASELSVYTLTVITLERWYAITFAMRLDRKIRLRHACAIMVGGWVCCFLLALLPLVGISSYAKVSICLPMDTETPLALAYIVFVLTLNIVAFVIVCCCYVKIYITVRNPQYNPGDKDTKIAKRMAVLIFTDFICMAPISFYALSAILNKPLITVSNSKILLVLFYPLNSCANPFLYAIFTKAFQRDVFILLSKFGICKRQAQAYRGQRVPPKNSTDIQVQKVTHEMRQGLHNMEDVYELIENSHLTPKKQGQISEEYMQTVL
Procedure, shortened: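 TSHR-HEK293 cells were plated and held 18 h at 37C/5% CO2, then given compound plus Ro20-1724 and stimulated with TSH at 1.5 ng/mL final. After 30 min at room temperature, cAMP was detected with cAMP-d2/anti-cAMP-cryptate (1 h) by fluorescence.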

CCCCCCCCNC(C)C(O)c1ccc(SC(C)C)cc1 (stereo not given)
inactive: Potency [4] | Potency [5] | Potency [7] | Potency [11] | Potency [13] | outcome [14]
active: Potency [1] 23.7 µM | Potency [2] 23.7 µM | Potency [3] 29.8 µM | Potency [6] 16.8 µM | Potency [8] 18.8 µM | Potency [9] 23.7 µM | Potency [10] 11.9 µM | Potency [12] 13.3 µM

CCC1=C[C@@H]2CN(C1)Cc1c([nH]c3ccccc13)[C@@](C(=O)OC)(c1cc3c(cc1OC)N(C)[C@H]1[C@@](O)(C(=O)OC)[C@H](OC(C)=O)[C@]4(CC)C=CCN5CC[C@]31[C@@H]54)C2
inactive: Potency [1] | Potency [4] | Potency [5] | Potency [15] | Potency [7] | Potency [12] | Potency [13]
active: Potency [3] 21.1 µM | Potency [6] 11.9 µM | Potency [8] 0.0042 µM

CC1(C)CCC(C)(C)c2cc(C(=O)Nc3ccc(C(=O)O)cc3)ccc21
active: Potency [17] 43.3 µM
inactive: Potency [1] | Potency [2] | Potency [3] | Potency [5] | Potency [7] | Potency [16] | Potency [9] | Potency [11] | Potency [12] | Potency [13] | outcome [14]

CC(C)(C)C1CCC(CC2=C(O)c3ccccc3C(=O)C2=O)CC1 (stereo not given)
inactive: Potency [5] | Potency [15] | Potency [6] | Potency [18] | Potency [7] | Potency [11] | Potency [13] | outcome [14] | Potency [19]
active: Potency [1] 10.6 µM | Potency [2] 8.41 µM | Potency [3] 21.1 µM | Potency [9] 13.3 µM

Cc1cc(O)c2ccccc2c1O
inactive: Potency [4] | Potency [7] | Potency [11] | Potency [13] | outcome [14]
active: Potency [1] 18.8 µM | Potency [2] 11.9 µM | Potency [3] 13.3 µM | Potency [6] 5.31 µM | Potency [18] 13.3 µM | Potency [8] 13.3 µM | Potency [9] 26.6 µM | Potency [10] 13.3 µM

O=C(OC[C@H]1O[C@@H](OC(=O)c2cc(O)c(O)c(OC(=O)c3cc(O)c(O)c(O)c3)c2)[C@H](OC(=O)c2cc(O)c(O)c(OC(=O)c3cc(O)c(O)c(O)c3)c2)[C@@H](OC(=O)c2cc(O)c(O)c(OC(=O)c3cc(O)c(O)c(O)c3)c2)[C@@H]1OC(=O)c1cc(O)c(O)c(OC(=O)c2cc(O)c(O)c(O)c2)c1)c1cc(O)c(O)c(OC(=O)c2cc(O)c(O)c(O)c2)c1
inactive: viability change, negative = cytotoxic [1] -18.2% [at 19 µM] | Potency [4] | activity change, negative = inhibition [5] 4.81% [at 19 µM] | activity change, negative = cytotoxicity [15] -4.93% [at 19 µM] | activity change [7] -2.95% [at 18.9 µM, hits give high values] | activity change, negative = cytotoxicity [12] -6.33% [at 19 µM]
active: Potency [6] 11.7 µM | Potency [18] 6.57 µM | Potency [8] 5.22 µM

O=C1CCCc2c1cc1ccc3cccc4ccc2c1c34
active: Potency [2] 9.81 µM | Potency [10] 31 µM
inactive: Potency [1] | Potency [3] | Potency [5] | Potency [6] | Potency [18] | Potency [7] | Potency [8] | Potency [11] | outcome [14] | Potency [19]

Cc1nc(-c2ccc3c(c2)CCN(CCC2CCC(NC(=O)/C=C/c4ccc(F)cc4)CC2)CC3)no1 (stereo not given)
inactive: Potency [1] | Potency [2] | Potency [3] | Potency [5] | Potency [15] | Potency [6] | Potency [18] | Potency [7] | Potency [8] | Potency [9] | Potency [10] | Potency [11] | Potency [12] | Potency [13] | outcome [14] | Potency [19]

Oc1c(Cl)cc(Cl)c2cccnc12
inactive: Potency [1] | Potency [4] | Potency [5] | Potency [15] | Potency [7] | Potency [13] | outcome [14] | Potency [19]
active: Potency [3] 18.8 µM | Potency [6] 4.22 µM | Potency [10] 4.73 µM | Potency [12] 11.9 µM

O=C1C=CC(=O)N1
inactive: Potency [2] | Potency [5] | Potency [7] | Potency [13] | outcome [14]
active: Potency [1] 49.8 µM | Potency [3] 55.9 µM | Potency [6] 5.59 µM | Potency [18] 7.04 µM | Potency [8] 1.58 µM | Potency [17] 28 µM | Potency [9] 49.8 µM | Potency [10] 55.9 µM | Potency [11] 8.86 µM | Potency [12] 28 µM

CCCCCCCCCCn1cc[n+](CCCCCCCCCC)c1C
inactive: Potency [5] | Potency [7] | Potency [11] | Potency [13] | outcome [14]
active: Potency [1] 30.7 µM | Potency [2] 2.17 µM | Potency [3] 3.86 µM | Potency [15] 61.2 µM | Potency [6] 27.3 µM | Potency [18] 30.7 µM | Potency [8] 0.077 µM | Potency [9] 24.4 µM | Potency [10] 30.7 µM | Potency [12] 27.3 µM | Potency [19] 54.5 µM

COc1ccc(C(=O)/C(Br)=C\C(=O)O)cc1
inactive: Potency [1] | Potency [3] | Potency [4] | Potency [5] | Potency [15] | Potency [10] | Potency [11] | Potency [12] | Potency [13] | outcome [14]
active: Potency [2] 48.6 µM | Potency [7] 17.2 µM | Potency [8] 3.86 µM
